Compound activity deposited in PubChem BioAssay by National Center for Advancing Translational Sciences (NCATS).
S2 tox: reduces viability in counter-screen for ATXN expression inhibitors; S2 cells (HEK-293 line with an ATXN2-luciferase reporter) viability, CellTiter-Fluor protease fluorescence, 24 h; Potency, µM (top dose mostly 56.7 µM), hits mostly cytotoxic; 400,000 compounds, 0.49% hits; AID 651635; also: potency is read from the fitted curve at half-maximal effect; nearly all actives have a fitted effect of over 40% in size
IL-1B inflam inh: inhibitors of inflammasome signaling (IL-1 beta secretion); 360,000 compounds, 4.7% hits; activity change, % at 57.5 µM; THP-1 LPS/ATP IL-1B secretion, AlphaLISA, 16 h; stronger effect = lower value; in the data active = activity change below about -50%; inconclusive = mostly about -30% to -49%; also: % is scaled to controls: 0 for no effect and ±100 for the full control effect
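THP-1 cells pretreated 1 hr with compounds (up to 57.5 uM final), then stimulated with LPS (250 ng/mL final) plus ATP (1.25 mM final); secreted IL-1B measured by AlphaLISA after 16 hr, decreased signal indicating inhibition.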
MCF10A rerep: DNA re-replication induction in MCF 10a cells; MCF 10A DNA re-replication, Hoechst nuclear intensity, 48 h; Potency, µM (highest dose often 46.1 µM), inactives show top-dose activity, positive = re-replication, most hits filed as activators; 350,000 compounds, 2.9% hits; AID 624296; also: potency is read from the fitted curve at half-maximal effect; % of control where 0% means no effect; nearly all actives have a fitted effect of over 50% in size
ATXN2 expr inh: inhibitors of ATXN2 expression. AID 1745845. Potency, µM (titrated, usually from 57 µM), inactives show at the top dose activity change, negative = inhibition, hits mostly inhibitors. HEK-293 ATXN2-luciferase reporter, luminescence, 24 h. 360,000 compounds, 0.72% hits; also: potency is read from the fitted curve at half-maximal effect; % is scaled to controls: 0 for no effect and ±100 for the full control effect; nearly all actives have a fitted effect of over 55% in size
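qHTS (up to 57 uM final) was run with 24 h compound exposure of reporter cells at 37 °C. Each well was multiplexed: SteadyGlo luminescence measured ATXN2-luciferase expression after a fluorogenic Gly-Phe-AFC viability readout (25 uM final).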
PINK1 expr mod: modulators of PINK1 expression; PINK1 immunofluorescence, high-content cytometry, 24 h; Potency, µM (highest dose often 76.6 µM), without a hit: top-dose activation (PINK1 increase), actives largely listed as activators; 410,000 compounds, 0.2% hits; AID 624263; active = well fitted activation curve with a large enough effect; inconclusive = small, poorly fitted or top-dose-only effect; cell line not stated here; also: potency is read from the fitted curve at half-maximal effect; % of control where 0% means no effect; nearly all actives have a fitted effect of over 65% in size
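Measures PINK1 amount and localization on or inside mitochondria by immunofluorescence. Stable cells get compounds at 5 concentrations for 24 hours before fixation and staining; CCCP controls included.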
SW480 rerep: inducers of DNA re-replication in SW480 colon cancer cells. AID 624297. 340,000 compounds, 1.8% hits. SW480 DNA re-replication, Hoechst DNA content imaging, 48 h. Potency, µM (highest dose often 46.1 µM), for inactives: at the highest dose re-replication activation, actives largely listed as activators; also: potency is read from the fitted curve at half-maximal effect; % of control where 0% means no effect; nearly all actives have a fitted effect of over 55% in size
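Compounds, transferred as 23 nL by pin tool, were incubated with cells for 48 hr; DNA content per nucleus was then quantified by Hoechst staining and fluorescence plate imaging.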
* = called active by the depositor; i = inactive; ? = inconclusive; · = no result given; ! = a repeat was not active; [ ] = dose if it differs, or a comment. This is a sample that favours compounds with a hit; in the whole collection about 7.1% have one here. Unless noted, calls follow the shape of the dose curve; as a rule, active = well fitted curve in the direction sought with a large enough effect; inconclusive = small, poorly fitted or top-dose-only effect, or another doubt; inactive = no such curve, though single readings can be large; an effect the other way counts as inactive or inconclusive.

SMILES | S2 tox | IL-1B inflam inh | MCF10A rerep | ATXN2 expr inh | PINK1 expr mod | SW480 rerep
Fc1ccc(C2=CCN(C(c3cccs3)c3nnnn3CCc3ccccc3)CC2)cc1 (stereo not given) | · | -61* | 5% | ? | 1% | 2%
COc1cccc(CCNCc2ccc(SC)cc2)c1 | i | -65* | -2% | -29% | 3% | 22%
C[C@H]1CCC/C=C/C2C[C@H](O)CC2[C@H](O)/C=C/C(=O)O1 (stereo not given in full) | ? | -64* | 0.26µM* | ? | -1% | ?
O=C1NC(=O)N(Cc2ccccc2)C(=O)/C1=C\C=C\c1ccco1 | i | -212* | 12µM* | · | 0% | -18%
C=C1C(C)C2C(Cc3ccccc3)NC(=O)C23C(OC(C)=O)C=CC(C)(O)CC(C)CC=CC3C1O (stereo not given) | ? | 53 | ? | 0% | ? | 3.7µM*
C[C@@H]1CN([C@H](C)CO)C(=O)CCCn2nncc2CO[C@@H]1CN(C)C(=O)Nc1ccc(N2CCCCC2)cc1 | ? | 20 | · | 9% | 4% | ·
COc1ccc(CCNCc2cc(OC)cc(OC)c2)cc1 | i | -51* | · | · | 0% | ·
COc1ccc(Cn2c(N)c(C(=O)NCc3ccco3)c3nc4ccccc4nc32)cc1OC | i | ? | ? | ? | 0% | 0.52µM*
CC(C)c1oc(=O)cc2c1[C@@H](O)[C@H]1OC(=O)[C@@]3(C)CC[C@@H](O)[C@@]2(C)C13 (stereo not given in full) | ? | 62 | 12% | 13µM* | -2% | ?
CNC(=O)Oc1cccc(-c2cn3cc(Cl)ccc3n2)c1 | i | -7 | 2% | -41% | 1% | -460%
O=C(c1cc2cc(Cl)ccc2[nH]1)N1CCC2(CC1)OCCO2 | i | 2 | 23µM* | · | -2% | -2%
CCOP(=O)(OCC)c1nc(-c2cccc3ccccc23)oc1NCCc1ccc(OC)cc1 | i | -55* | 10µM* | -19% | 9% | 21µM*
O=C1/C(=C\c2ccncc2)N2CCC1CC2 | i | -5 | 9% | · | 2% | ?
O=C(Nc1ccc2c(c1)OCO2)c1cccn(Cc2ccccc2)c1=O | i | · | · | 1% | 2% | ·
CCOC(=O)N1CCN(C(=O)Cn2ncc3c4ccccc4n(Cc4ccc(F)cc4)c3c2=O)CC1 | ? | · | · | ? | 1% | ·
NCCCP(=O)(O)CCc1ccccc1 | i | 12 | ? | 3% | · | 0%
C[C@H]1COC2=C1C(=O)C(=O)c1c2ccc2c1CCCC2(C)C | ? | -21 | 18µM* | 3% | 0% | ?
CCc1ccc(-c2nn(Cc3ccccc3)cc2C=O)cc1 | i | -59* | 0% | 35% | 12% | 4.6µM*
CCC(CC)(CNC(=O)CCCO)c1cccc(OC)c1 | i | · | · | 9% | · | ·
N#Cc1c(Br)n(C2OC(CO)C(O)C2O)c2ncnc(N)c12 (stereo not given) | ? | -69* | ? | 2.5µM* | 1% | ?
CN(N=O)c1cc(O)ccc1O | · | · | · | · | -1% | ·
CCn1nc(-c2ccccc2)nc2c(=O)n(C)c(=O)nc1-2 | · | -114* | 1.5µM* | 28µM* | -2% | ?
C=C1C(=O)OC2CC(C)C3C=CC(=O)C3(C)C(O)C12 (stereo not given) | ? | -101* | 18% | ? | -5% | ?
COc1cccc2c1[C@]13CCN(CC4CC4)[C@H](C2)[C@]1(OC)CCC(=O)C3 | · | · | · | -10% | · | ·
COc1ccc(-[n+]2c(-c3ccccc3)cc(-c3ccc(C)cc3)cc2-c2ccccc2)cc1 | ? | -94* | ? | ? | ? | ?
SMILES | S2 tox | IL-1B inflam inh | MCF10A rerep | ATXN2 expr inh | PINK1 expr mod | SW480 rerep
CCN(CC)C(=O)c1ccc(NC(=O)CCn2nc(-c3ccc(Cl)cc3)c3ccccc3c2=O)cc1 | ? | · | · | ? | 4% | ·
CC(=O)O[C@H]1C(=O)[C@@]2(C)C([C@H](OC(=O)c3ccccc3)[C@]3(O)C[C@H](O)C(C)=C1C3(C)C)[C@]1(OC(C)=O)CO[C@@H]1C[C@H]2O (stereo not given in full) | ? | 26 | 25% | 0% | 6% | ?
CCOC(=O)C(C#N)=C(c1ccccc1)c1ccccc1 | i | · | ? | -13% | · | 0%
O=C(c1cc([N+](=O)[O-])ccc1N1CCNCC1)N1CCOCC1 | i | 17 | -3% | 1% | 0% | -24%
O=C(Oc1ccccc1)N1CCC2(CCCN(C(c3ccccc3)c3ccccc3)C2)CC1 | · | · | · | · | 3% | ·
c1ccc2c(c1)CSc1ccccc1N2 | i | -65* | -2% | 9% | 2% | -92%
COc1cc([C@@H]2c3cc4c(cc3[C@@H](O)C3COC(=O)C32)OCO4)cc(OC)c1O (stereo not given in full) | · | · | · | -25% | 1% | ·
O=C(c1ccccc1)C(CN1CCCC1)c1ccccc1 (stereo not given) | · | -104* | 3.3µM* | ? | -3% | 7.3µM*
Clc1ccc(C(c2ccc(Cl)cc2)n2cc[n+](CC(OCc3ccc(Cl)cc3Cl)c3ccc(Cl)cc3Cl)c2)cc1 (stereo not given) | 18µM* | -108* | 5.2µM* | 28µM*! | -1% | -27%
Nc1ccc(-c2ccccc2)cc1 | i | -5 | 1% | 24% | 2% | -10%
O=C1NC(=S)N(C2CC2)C(=O)/C1=C/c1ccc2c(c1)CCN2CCCCl | i | -78* | 12% | -17% | -1% | -2%
CCOC(=O)Cn1c(-c2ccccc2)ccc(C#N)c1=O | i | 3 | -18% | -8% | -1% | ?
C[C@@H]1O[C@@H](O[C@H]2C[C@@H](O)[C@@]3(CO)[C@H]4[C@H](O)C[C@]5(C)[C@@H](C6=CC(=O)OC6)CC[C@]5(O)[C@H]4CC[C@@]3(O)C2)[C@@H](O)[C@H](O)[C@H]1O | · | · | 7% | · | · | 10%
c1ccc2c(c1)OCC(C1=NCCN1)O2 (stereo not given) | 13µM*! | -79* | 18µM*! | ? | 3% | ?
C[C@@H]1CC2=CC(=O)CC[C@@H]2[C@H]2CC[C@@]3(C)[C@@H](CC[C@]3(C)O)[C@@H]21 | i | · | · | -10% | · | ·
O=C(Oc1ccccc1)N1CCC2(CC1)CCN(C(c1ccccc1)c1ccccc1)CC2 | · | · | · | · | 1% | ·
Cc1cccc(N2C(=O)NC(=O)/C(=C/c3ccc([N+](=O)[O-])o3)C2=O)c1 | i | -1 | 6% | -4% | 2% | -19%
N=Cc1c(O)n(-c2ccc(C34CC5CC(CC(C5)C3)C4)cc2)c(=O)[nH]c1=O | ? | 5 | 5% | -4% | 4% | 3.3µM*
COC(=O)C1=C(C(=O)OC)SC2(S1)C(C(=O)OC)=C(C(=O)OC)Sc1c2ssc1=O | 14µM* | -95* | ? | 18µM* | -2% | 1µM*
Oc1c(Br)cc(-c2ccccc2)cc1Br | i | -9 | ? | -11% | 0% | 9%
O=C(Nc1cccc(F)c1)N1CCCC2(CCN(C(=O)Oc3ccccc3)CC2)C1 | · | · | · | · | -1% | ·
